# Measured values taken from PubChem BioAssay (EPA / NIEHS).
# Values joined by “and” are separate entries in the source; they are usually repeats but may differ in a detail not shown here. Equal values may be shown once. Results filed as inconclusive are left out. Where a structure was tested more than once in an assay, its records may differ in their call. Active and inactive are the calls of the source. Rule for the calls: active = hit-call score of the fitted dose curve at least 0.9, where 1 is the maximum; inconclusive = response in the unintended direction; inactive = score below 0.9.
# Assay: CCTE_Shafer_MEA_dev_AB: CCTE's Alamar Blue Assay for Cytotoxicity in the Neural Network Formation Assay, Shafer Lab (AID 2284083);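 note: twelve days of exposure from plating with re-dosing on DIV 5 and 9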
# Description: CCTE_Shafer_MEA_dev assay is conducted using Axion Biosystems 48 well microelectrode array (MEA) plates and Maestro recording system. Each well of the MEA plate contains a grid of 16 microelectrodes embedded in the culture surface. Electrically active cells, such as neurons, can be cultured over the electrodes, and electrical activity in these cells can be recorded extracellularly. The spontaneous firing of neurons is captured from each electrode on a microsecond timescale providing both temporally and spatially precise data. […] The CCTE_Shafer_MEA_dev assay uses primary cultures of rat cortical neurons. Recordings are made on days post-plating 5, 7, 9 and 12. As these cultures mature over time, neural networks develop functional activity and form cohesive networks in which electrical activity can be highly coordinated. CCTE_Shafer_MEA_dev_AB is 1 of 19 assay components of the CCTE_Shafer_MEA_dev assay. It measures the resazurin reduction using fluorescence.Data from the assay component CCTE_Shafer_MEA_dev_AB was analyzed into 1 assay endpoint. This assay endpoint, CCTE_Shafer_MEA_dev_AB, was analyzed in the positive analysis fitting direction relative to DMSO as the negative control and baseline of activity. Using a type of viability reporter, loss-of-signal activity can be used to understand cell viability.
# On the day prior to culture, each well was coated thoroughly with 150 uL of 0.05% polyethyleneimine (PEI, Sigma Cat P3143) in 50 mM HEPES (Sigma Cat H7523) at a pH of 8. The plate was incubated at 37C for one hour. PEI was rinsed out with 500 uL of sterile water three times. Plates were stored at 4C until the day of culture. This culture was plated at a seeding density of 1.5 x 10^5 cells/well on a 48-well MEA plate, prepared as described above. Cells were administered via a 25 uL media/laminin ([…]; Sigma Cat L2020-1MG) drop directly onto the microelectrode array, as adding the cells with the laminin results in better attachment than pre-coating with laminin. After 2 hours, an additional 475 uL of cortical media was added and the cells returned to the incubator. Exposure starts at day 0 of plating and is continued over twelve days of network development until the experiment is terminated. Cells are fed with fresh medium on DIV 5 and 9, following the recordings on those days. The entire volume of media in the well is exchanged and any vehicle or compound treatment is renewed. Complete details are found in OP-NHEERL/ISTD/SBB/TJS/2015-03-r0 (available on request, email shafer.tim@epa.gov). Measurement of the electrical activity is non-invasive, and recordings can be made from the same plate over multiple different days of the culture. In cortical neurons, this allows for the measurement of extracellular action potentials over the period during which networks form in the MEA plate.
Structure (SMILES),AC50,outcome
O=S(=O)(O)C(F)(F)C(F)(F)C(F)(F)C(F)(F)C(F)(F)C(F)(F)C(F)(F)C(F)(F)F,50 µM (active),
CCC(C)(C)C(=O)OC1=C(c2ccc(Cl)cc2Cl)C(=O)OC12CCCCC2,,inactive
COP(=O)(OC)OC=C(Cl)Cl,30.4 µM (active),
CC[C@H](C)[C@H]1O[C@]2(C=C[C@@H]1C)C[C@@H]1C[C@@H](C/C=C(\C)[C@@H](O[C@H]3C[C@H](OC)[C@@H](O[C@H]4C[C@H](OC)[C@@H](O)[C@H](C)O4)[C@H](C)O3)[C@@H](C)/C=C/C=C3\CO[C@@H]4[C@H](O)C(C)=C[C@@H](C(=O)O1)[C@]34O)O2 (tested in a mixture with another compound),7.85 µM (active),inactive
CC1(C)C(C=C(Cl)Cl)C1C(=O)OC(C#N)c1ccc(F)c(Oc2ccccc2)c1 (stereo unspecified),64.4 µM (active),inactive
O=S1OCC2C(CO1)C1(Cl)C(Cl)=C(Cl)C2(Cl)C1(Cl)Cl (stereo unspecified),9.32 µM (active),
CC(C)N(C(=O)COc1nnc(C(F)(F)F)s1)c1ccc(F)cc1,7.79 µM (active),inactive
COP(=S)(OC)Oc1ccc([N+](=O)[O-])cc1,24.3 µM (active),
Oc1cc(Cl)ccc1Oc1ccc(Cl)cc1Cl,14.2 µM (active),
CC1(c2ccc(Oc3ccccc3)cc2)OC(=O)N(Nc2ccccc2)C1=O (stereo unspecified),4.56 µM (active),
ClC1C(Cl)C(Cl)C(Cl)C(Cl)C1Cl (stereo unspecified),,inactive
O=C(O)COc1ccc(Cl)cc1Cl,,inactive
CNC(=O)CSP(=S)(OC)OC,50 µM (active) and 26.8 µM (active),
